# The whole screen tested about 39,000 compounds, of which about 500 (1.3%) were called active. The sample as a whole holds a higher share of actives than the screen did.
# System: S. aureus RN4220
# Experiment: growth inhibition call (relative growth <= 0.2)
# Conditions: 50 µM
row,SMILES,growth inhibition call
1,CN(C)C(=O)Oc1ccc[n+](C)c1.[Br-],inactive
2,C[C@H]1CN([C@@H](C)CO)C(=O)CCCn2nncc2CO[C@@H]1CN(C)C(=O)Oc1ccc2ccccc2c1,inactive
3,Cc1cc2c(C(C)C)c(O)c(O)c(C=O)c2c(O)c1-c1c(C)cc2c(C(C)C)c(O)c(O)c(C=O)c2c1O,inactive
4,Oc1ccc(Cl)cc1Cc1cc(Cl)ccc1O,inactive
5,c1ccc2sc(C3(N4CCCC4)CCCCC3)cc2c1,inactive
6,COP(=S)(OC)Oc1ccc(Sc2ccc(OP(=S)(OC)OC)cc2)cc1,inactive
7,CCC1=C[C@@H]2[C@H](C1)C[C@]2(CN)CC(=O)O,inactive
8,O=[As]O[As]=O (configuration not stated),inactive
9,CCC(C(=O)[O-])C1CCC(C)C(C(C)C(O)C(C)C(=O)C(CC)C2OC3(C=CC(O)C4(CCC(C)(C5CCC(O)(CC)C(C)O5)O4)O3)C(C)CC2C)O1.[Na+] (configuration not stated),active
10,CC1=C2CC3C(CC=C4CC(O)CCC43C)C2CCC12OC1CC(C)CNC1C2C (configuration not stated),inactive
11,CC(C)(CN)CNc1ccc([N+](=O)[O-])c2cccnc12,inactive
12,CCC(COC(=O)c1cc(OC)c(OC)c(OC)c1)(c1ccccc1)N(C)C.O=C(O)C=CC(=O)O (configuration not stated),inactive
13,Cc1nc(-c2ccc(-c3ccc(C(=O)N4CCc5cc6c(cc54)C4(CCN(C)CC4)CO6)cc3)c(C)c2)no1,active
14,CC(=O)[O][Hg][c]1ccccc1,inactive
15,Clc1cc2c(cc1Cl)Oc1cc(Cl)c(Cl)cc1O2,inactive
16,CCCCCCCCCCCCCCCC[N+](C)(C)C.[Br-],inactive
17,C#CCOS(=O)OC1CCCCC1Oc1ccc(C(C)(C)C)cc1 (configuration not stated),inactive
18,O=C(NCNC(=O)N[C@H]1C(=O)NC(=O)N1CO)N[C@H]1C(=O)NC(=O)N1CO,inactive
19,CN(C)[C@@H]1C(=O)C(C(N)=O)=C(O)[C@@]2(O)C(O)=C3C(=O)c4c(O)cccc4[C@](C)(O)[C@H]3C[C@@H]12,active
20,CCC1(C2OC(C3OC(O)(CO)C(C)CC3C)CC2C)CCC(C2(C)CCC3(CC(O)C(C)C(C(C)C(OC)C(C)C(=O)[O-])O3)O2)O1.[Na+] (configuration not stated),active
21,C=C[C@H]1[C@H](O[C@@H]2O[C@H](CO)[C@@H](O)[C@H](O)[C@H]2O)OC=C2C(=O)OCC[C@H]21,inactive
22,CC(=O)NN1Cc2ccccc2C1=N,inactive

row,SMILES,growth inhibition call
1,CC(C)[C@@H](Br)C(=O)NC(N)=O,inactive
2,O=C([O-])Cc1ccccc1.[Na+],inactive
3,CC(C)[N+](C)(CCC(C(N)=O)(c1ccccc1)c1ccccc1)C(C)C.[I-],inactive
4,OCCN1CC2(CCN(c3nccs3)C2)C1,inactive
5,CN(C)[C@@H]1C(=O)[C@@H](C(N)=O)C(=O)[C@@]2(O)C(=O)[C@H]3C(=O)c4c(O)ccc(Cl)c4[C@@](C)(O)[C@H]3C[C@@H]12,active
6,Cc1cc[n+](C)cc1,inactive
7,CC1=CC(=O)c2c(O)cccc2C1=O,active
8,O=[N+]([O-])C(Br)(CO)CO [listing 2 of 2 here],active
9,[O-][n+]1ccccc1[S][Zn][S]c1cccc[n+]1[O-],active
10,Oc1cc(Cl)ccc1Oc1ccc(Cl)cc1Cl [listing 1 of 2 here],inactive
11,CCN(CC)S(=O)(=O)c1ccc(Cn2nc(C(=O)Nc3ccc(N4CCCCC4)cc3)c3ccccc32)cc1,inactive
12,O=[N+]([O-])c1ccc(O)c([N+](=O)[O-])c1,active
13,C[C@@H]1CN([C@@H](C)CO)C(=O)CCCn2cc(nn2)CO[C@@H]1CN(C)C(=O)Oc1cccc2ccccc12,inactive
14,CCNS(=O)(=O)C(F)(F)C(F)(F)C(F)(F)C(F)(F)C(F)(F)C(F)(F)C(F)(F)C(F)(F)F,inactive
15,O=C1C=CC(=O)c2c(O)cccc21,inactive
16,C=C(C)[C@@H]1CCC(C)=C[C@H]1c1c(O)cc(CCCCC)cc1O,active
17,CC[C@@H](C(=O)[C@@H](C)[C@@H](O)[C@H](C)[C@@H]1O[C@@H]([C@@H](CC)C(=O)O)CC[C@@H]1C)[C@H]1O[C@]2(C=C[C@@H](O)[C@]3(CC[C@@](C)([C@H]4CC[C@](O)(CC)[C@H](C)O4)O3)O2)[C@H](C)C[C@@H]1C,active
18,C[N+]1(C)C2CC(OC(=O)C(CO)c3ccccc3)CC1C1OC12.[Br-] (configuration not stated),inactive
19,CC(C)c1cc2c(c(O)c1O)C1(C(=O)O)CCCC(C)(C)C1CC2 (configuration not stated),inactive
20,O=[N+]([O-])c1ccc(N(CCO)CCO)c2c1no[n+]2[O-],active
21,O=C1[O][SbH]23[O]C(=O)[C@H]([O]2)[C@H]2[O][SbH]4([O]C(=O)[C@H]([O]4)[C@H]1[O]3)[O]C2=O,active
22,CO[C@@H]1C=C[C@@H]2[C@H]1N2CCCO (some centres not stated),inactive

row,SMILES,growth inhibition call
1,CC(C)CC(CN)CC(=O)O (configuration not stated),inactive
2,CC=Cc1ccc2c(c1)OCO2,inactive
3,Cl.Oc1noc2c1CCNC2,inactive
4,CCCC12CNCC(C)(CNC1)C2=O,inactive
5,C[C@@]12NC(=O)CN1CCc1ccccc12,inactive
6,CC(C)[C@@H]1NC[C@@H]2CCCN2C1=O,inactive
7,Oc1cc(Cl)ccc1Oc1ccc(Cl)cc1Cl [listing 2 of 2 here],active
8,CC(=O)[O][PbH2][O]C(C)=O,inactive
9,CCCCS(=O)(=O)N1C[C@H]2CNC[C@@H]2C1,inactive
10,CN1C(=O)[C@]23CC4=CC=C[C@H](O)[C@H]4N2C(=O)[C@@]1(CO)SS3,inactive
11,CCCCOC(=O)c1ccccc1C(=O)OCCCC,inactive
12,C[C@@H]1CN([C@H](C)CO)C(=O)CCCn2nncc2CO[C@@H]1CN(C)C(=O)Oc1ccc2ccccc2c1,inactive
13,O=C(O)C(Cl)Cl.[NaH],inactive
14,CC1OC(OC2C(O)C(O)C(O)C(O)C2O)C(N)CC1NC(=N)C(=O)O.Cl (configuration not stated),inactive
15,O=c1cccc2n1C[C@@H]1C[C@H]2CN(CCO)C1,inactive
16,Cc1ccc(OC(=O)N(C)C[C@H]2OCc3ccccc3-c3c(n(C)c4ccccc34)C(=O)N([C@@H](C)CO)C[C@@H]2C)cc1,inactive
17,COc1cc2c3cc1Oc1c(OC)c(OC)cc4c1[C@@H](Cc1cccc(c1)Oc1ccc(c(O)c1)C[C@@H]3N(C)CC2)N(C)CC4,inactive
18,O=C(O)C=CC(=O)O.c1ccc2nc(N3CCNCC3)ccc2c1,inactive
19,CC[C@@H](C)C(=O)O[C@H]1[C@H](O)[C@H]2[C@@H](CN3C[C@@H](C)CC[C@@H]3[C@@]2(C)O)[C@H]2C[C@]34O[C@]5(O)[C@@H](OC(=O)[C@@](C)(O)CC)CC[C@@]3(C)[C@@H]5[C@@H](OC(C)=O)[C@@H](OC(C)=O)[C@@H]4[C@@]21O,inactive
20,COC(=O)[C@@H](N)CCCNC(N)=N[N+](=O)[O-],inactive
21,O=[N+]([O-])C(Br)(CO)CO [listing 1 of 2 here],active
22,CO[C@H]1[C@@H](O)C[C@@H](O[C@H]2[C@@H](O)C[C@@H](O[C@H]3[C@@H](O)C[C@@H](O[C@H]4CC[C@@]5(C)[C@@H](CC[C@H]6[C@@H]5C[C@@H](O)[C@@]5(C)[C@H](C7=CC(=O)OC7)CC[C@@]65O)C4)O[C@@H]3C)O[C@@H]2C)O[C@@H]1C,inactive

row,SMILES,growth inhibition call
1,CN1C(=O)[C@@]23C[C@]4([C@@]56C[C@]78SS[C@](CO)(C(=O)N7[C@@H]5Nc5ccccc56)N(C)C8=O)c5ccccc5N[C@H]4N2C(=O)[C@@]1(CO)SS3,active
2,Cn1ncnc2c(=O)n(C)c(=O)nc1-2,inactive
3,CNCC(=O)c1ccc(O)c(O)c1,inactive
4,C[CH2][Hg][S]c1ccccc1C(=O)[O-].[Na+],active
5,c1ccc2cc3c(cc2c1)-c1cccc2cccc-3c12,inactive
6,COc1ccc(CN2CCNCC2)c(OC)c1OC.Cl.Cl,inactive
7,C[C@H]1O[C@H](C[N+](C)(C)C)C[C@@H]1O,inactive
8,O=C1C=C2C(=CCOC2O)O1 (configuration not stated),active
9,Cc1noc(C)c1CN1CCNCC1,inactive
10,CNC(C)C(O)c1ccccc1.Cl (configuration not stated),inactive
11,Oc1c(Cl)c(Cl)c(Cl)c(Cl)c1Cl,active
12,CN(C)[C@@H]1C(=O)[C@H](C(N)=O)C(=O)[C@@]2(O)C(=O)[C@@H]3C(=O)c4c(O)cccc4[C@@](C)(O)[C@H]3C[C@@H]12,active
13,CC(C)=CCCC1(C)C=Cc2c(O)c3c(c(CC=C(C)C)c2O1)OC12C(=CC4CC1C(C)(C)OC2(CC=C(C)C(=O)O)C4=O)C3=O (configuration not stated),inactive
14,CC12CCC(O)CC1CCC1C2CC(O)C2(C)C(C3=CC(=O)OC3)CCC12O (configuration not stated),inactive
15,CN1C(=O)C(O)N=C(c2ccccc2)c2cc(Cl)ccc21 (configuration not stated),inactive
16,CCOP(=S)(OCC)Oc1nc(Cl)c(Cl)cc1Cl,inactive
17,CNc1ccc(C(=O)C[C@@H](O)CC[C@@H](C)[C@H]2OC(=O)C[C@@H](O)CC(=O)C[C@@H](O)C[C@@H](O)C[C@@H](O)C[C@@H](O)C[C@@]3(O)C[C@@H](O)[C@H](C(=O)OC)[C@@H](C[C@@H](O[C@@H]4O[C@H](C)[C@@H](O)[C@H](N)[C@@H]4O)\C=C/C=C\C=C/C=C\C=C/C=C\C=C/[C@@H]2C)O3)cc1,inactive
18,C=C(CCCCCCCCCCCCCCCC)OOC[C@@H](COP(=O)(ON)O[C@@H]1[C@H](O)[C@H](O)[C@@H](OP(=O)(O)ON)[C@H](OP(=O)(O)ON)[C@H]1O)OOC(=C)CC/C=C/C/C=C/C/C=C/C/C=C/CCCCC (some centres not stated),inactive
19,O=[N+]([O-])c1cc([As](=O)(O)O)ccc1O,inactive
20,CN1C[C@H](C(=O)N[C@]2(C)O[C@@]3(O)[C@@H]4CCCN4C(=O)[C@H](Cc4ccccc4)N3C2=O)C=C2c3cccc4[nH]cc(c34)C[C@H]21,inactive
21,C[C@H]1CN([C@@H](C)CO)C(=O)CCCn2nncc2CO[C@H]1CN(C)C(=O)Oc1ccc2ccccc2c1,inactive

# — the antibiotic and cytotoxicity screens of Wong et al. (2023)
